Laboratory results taken from ChEMBL document CHEMBL1961873, “Compounds: GSK PKIS; Assays: Nanosyn kinase panel” (2012).

How the values were obtained:
[1] = biological target: RAF proto-oncogene serine/threonine-protein kinase (Homo sapiens) (UniProt P04049); details: at 1 µM;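 also: values are the mean percent inhibition of CRAF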
[2] = biological target: T1, Interleukin-1 receptor-associated kinase 4 (Homo sapiens) (UniProt Q9NWZ3); details: at 0.1 µM
T1 sequence (whole entry): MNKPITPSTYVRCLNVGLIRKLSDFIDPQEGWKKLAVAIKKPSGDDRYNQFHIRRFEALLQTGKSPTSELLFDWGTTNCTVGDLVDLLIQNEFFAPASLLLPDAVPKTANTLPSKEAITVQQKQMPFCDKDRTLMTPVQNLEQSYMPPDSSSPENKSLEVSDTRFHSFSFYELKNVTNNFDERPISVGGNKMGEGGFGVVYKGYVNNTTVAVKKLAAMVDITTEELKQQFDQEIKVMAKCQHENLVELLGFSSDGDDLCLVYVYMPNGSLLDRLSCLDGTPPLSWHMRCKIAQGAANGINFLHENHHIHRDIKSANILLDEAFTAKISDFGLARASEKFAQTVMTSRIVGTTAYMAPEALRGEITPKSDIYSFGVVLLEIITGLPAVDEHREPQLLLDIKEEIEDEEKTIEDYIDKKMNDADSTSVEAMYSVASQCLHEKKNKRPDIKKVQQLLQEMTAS

[3] = biological target: T1, Interleukin-1 receptor-associated kinase 4 (Homo sapiens); details: at 1 µM
[4] = biological target: Leucine-rich repeat serine/threonine-protein kinase 2 (Homo sapiens) (UniProt Q5S007); details: at 0.1 µM
[5] = biological target: Leucine-rich repeat serine/threonine-protein kinase 2 (Homo sapiens) (UniProt Q5S007); details: at 1 µM
[6] = tested on: Leucine-rich repeat serine/threonine-protein kinase 2 (Homo sapiens), Q5S007 [G2019S]; details: at 0.1 µM
[7] = tested on: Leucine-rich repeat serine/threonine-protein kinase 2 (Homo sapiens), Q5S007 [G2019S]; details: at 1 µM

Sequence of RAF proto-oncogene serine/threonine-protein kinase (Homo sapiens) (P04049 whole entry): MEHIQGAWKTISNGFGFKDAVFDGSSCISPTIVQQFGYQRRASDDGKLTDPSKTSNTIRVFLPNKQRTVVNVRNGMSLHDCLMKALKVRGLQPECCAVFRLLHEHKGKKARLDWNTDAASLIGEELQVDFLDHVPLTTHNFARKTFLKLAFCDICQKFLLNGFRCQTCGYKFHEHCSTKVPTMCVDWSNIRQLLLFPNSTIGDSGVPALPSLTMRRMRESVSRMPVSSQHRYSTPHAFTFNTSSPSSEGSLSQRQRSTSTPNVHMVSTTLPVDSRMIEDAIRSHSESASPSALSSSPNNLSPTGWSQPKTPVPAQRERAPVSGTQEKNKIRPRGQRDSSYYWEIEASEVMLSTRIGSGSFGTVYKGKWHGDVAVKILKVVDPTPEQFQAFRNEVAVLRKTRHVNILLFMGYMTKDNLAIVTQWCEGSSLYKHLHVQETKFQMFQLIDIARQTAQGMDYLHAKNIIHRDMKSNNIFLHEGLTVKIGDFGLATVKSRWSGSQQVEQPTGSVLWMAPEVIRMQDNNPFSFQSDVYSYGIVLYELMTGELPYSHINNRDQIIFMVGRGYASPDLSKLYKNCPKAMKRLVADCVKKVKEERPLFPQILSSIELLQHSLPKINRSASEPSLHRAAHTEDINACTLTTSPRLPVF
Sequence of Leucine-rich repeat serine/threonine-protein kinase 2 (Homo sapiens), Q5S007 [G2019S] (Q5S007 whole entry G2019S): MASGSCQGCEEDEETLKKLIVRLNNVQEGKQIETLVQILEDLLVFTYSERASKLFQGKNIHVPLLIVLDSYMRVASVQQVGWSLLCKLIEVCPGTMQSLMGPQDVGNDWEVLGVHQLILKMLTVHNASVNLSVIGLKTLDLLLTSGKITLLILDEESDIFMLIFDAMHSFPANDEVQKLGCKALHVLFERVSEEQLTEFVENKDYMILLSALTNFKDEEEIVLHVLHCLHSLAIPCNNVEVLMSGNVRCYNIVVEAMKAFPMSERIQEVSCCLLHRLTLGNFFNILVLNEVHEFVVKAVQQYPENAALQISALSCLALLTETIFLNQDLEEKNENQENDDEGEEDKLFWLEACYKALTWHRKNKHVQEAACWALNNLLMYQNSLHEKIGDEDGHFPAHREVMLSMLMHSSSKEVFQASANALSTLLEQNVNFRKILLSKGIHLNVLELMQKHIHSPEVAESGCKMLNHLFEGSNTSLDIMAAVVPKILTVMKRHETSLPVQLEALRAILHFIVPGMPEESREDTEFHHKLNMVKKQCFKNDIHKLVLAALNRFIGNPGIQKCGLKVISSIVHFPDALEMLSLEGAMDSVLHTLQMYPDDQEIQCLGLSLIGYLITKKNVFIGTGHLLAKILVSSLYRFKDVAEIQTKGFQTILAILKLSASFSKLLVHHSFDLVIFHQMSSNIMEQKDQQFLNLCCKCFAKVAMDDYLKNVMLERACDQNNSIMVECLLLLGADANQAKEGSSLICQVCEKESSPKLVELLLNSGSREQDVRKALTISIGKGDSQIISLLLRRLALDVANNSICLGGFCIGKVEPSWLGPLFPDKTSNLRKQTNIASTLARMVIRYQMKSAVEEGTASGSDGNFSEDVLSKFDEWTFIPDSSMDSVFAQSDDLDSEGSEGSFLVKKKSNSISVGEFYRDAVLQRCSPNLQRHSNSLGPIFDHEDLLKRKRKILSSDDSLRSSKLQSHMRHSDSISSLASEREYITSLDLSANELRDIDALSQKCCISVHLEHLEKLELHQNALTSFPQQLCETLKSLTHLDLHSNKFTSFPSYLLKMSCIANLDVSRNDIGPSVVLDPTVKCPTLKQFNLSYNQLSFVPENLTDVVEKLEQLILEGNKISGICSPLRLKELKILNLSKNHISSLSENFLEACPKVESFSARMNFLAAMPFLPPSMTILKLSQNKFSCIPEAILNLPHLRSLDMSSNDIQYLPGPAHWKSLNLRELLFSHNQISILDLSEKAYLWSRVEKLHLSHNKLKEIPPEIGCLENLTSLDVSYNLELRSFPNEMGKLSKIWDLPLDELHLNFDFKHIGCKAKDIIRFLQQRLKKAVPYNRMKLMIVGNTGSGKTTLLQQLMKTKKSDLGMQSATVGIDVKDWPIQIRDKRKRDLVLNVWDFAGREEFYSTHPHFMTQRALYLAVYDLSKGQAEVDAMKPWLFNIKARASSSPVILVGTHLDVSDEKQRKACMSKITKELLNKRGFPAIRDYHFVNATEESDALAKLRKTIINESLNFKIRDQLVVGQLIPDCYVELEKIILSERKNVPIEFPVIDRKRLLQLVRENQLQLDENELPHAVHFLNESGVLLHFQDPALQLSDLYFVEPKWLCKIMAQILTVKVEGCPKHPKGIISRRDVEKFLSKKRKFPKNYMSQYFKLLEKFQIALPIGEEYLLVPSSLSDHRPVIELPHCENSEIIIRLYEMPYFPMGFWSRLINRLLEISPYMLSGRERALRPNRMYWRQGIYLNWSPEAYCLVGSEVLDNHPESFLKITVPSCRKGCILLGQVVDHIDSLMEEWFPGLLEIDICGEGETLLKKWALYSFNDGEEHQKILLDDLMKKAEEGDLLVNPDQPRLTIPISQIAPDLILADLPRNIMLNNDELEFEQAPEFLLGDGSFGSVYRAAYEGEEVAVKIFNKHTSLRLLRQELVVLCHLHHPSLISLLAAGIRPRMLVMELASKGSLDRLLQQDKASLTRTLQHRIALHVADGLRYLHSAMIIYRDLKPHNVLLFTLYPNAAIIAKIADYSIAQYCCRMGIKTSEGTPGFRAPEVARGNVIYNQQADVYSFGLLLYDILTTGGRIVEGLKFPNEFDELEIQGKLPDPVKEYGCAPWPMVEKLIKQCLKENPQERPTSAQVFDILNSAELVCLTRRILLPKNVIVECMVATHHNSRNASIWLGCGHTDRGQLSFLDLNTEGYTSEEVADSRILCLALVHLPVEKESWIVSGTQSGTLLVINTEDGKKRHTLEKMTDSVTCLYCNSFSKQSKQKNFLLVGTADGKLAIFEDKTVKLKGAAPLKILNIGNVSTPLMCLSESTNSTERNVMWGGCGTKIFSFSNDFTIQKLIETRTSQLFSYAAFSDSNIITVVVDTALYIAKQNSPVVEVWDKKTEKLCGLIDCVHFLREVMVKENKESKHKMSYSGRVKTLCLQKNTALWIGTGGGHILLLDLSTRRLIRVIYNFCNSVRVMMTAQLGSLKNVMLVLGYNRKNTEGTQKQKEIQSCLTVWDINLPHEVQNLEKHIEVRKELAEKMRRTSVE
Sequence of Leucine-rich repeat serine/threonine-protein kinase 2 (Homo sapiens) (Q5S007 whole entry): as the sequence (Q5S007 whole entry G2019S) above, with S2019G counted along it

SMILES	inhibition [1] [%]	inhibition [2] [%]	inhibition [3] [%]	inhibition [4] [%]	inhibition [5] [%]	inhibition [6] [%]	inhibition [7] [%]
CCn1c(-c2nonc2N)nc2cnc(Oc3cccc(NC(=O)c4ccc(OCCN5CCOCC5)cc4)c3)cc21	6.03	3.17	1.66	0.83	9.41	4.44	29.3
COc1cc2c(cc1Nc1nc(N3CCc4ccccc43)c3cc[nH]c3n1)N(C(=O)CN(C)C)CC2	-4.34	-0.95	0.98	17.6	19.3	18.2	57.1
CS(=O)(=O)CCNCc1ccc(-c2ccc3ncnc(Nc4ccc(OCc5ccccc5)c(Cl)c4)c3c2)o1	-1.69	0.4	0.86	2.66	7.97	4.51	7.5
COc1ccc(-c2ccncc2)cc1C(N)=O	-2.86	1.8	2.34	2.67	5.73	4.45	9.13
COc1cc(C=NNc2ncnc3c2cnn3-c2ccccc2)ccc1O	-6.14	-2.02	3.98	7.59	22.3	7.59	40.8
N#Cc1c(NC(=O)c2cccc3ccccc23)sc2c1CCCC2	3.48	2.64	1.05	1.35	2.73	1.99	3.65
Cc1cc(O)cc(C)c1/C=C/c1cncc(-c2nn[nH]n2)c1	60.8	1.46	2.18	1.54	10.4	6.18	35.4
COc1cccc(-n2ncc3c(N/N=C/c4cccc(F)c4)ncnc32)c1	-6.84	3.28	1.56	-3.46	-0.49	0.79	2.23
Cc1ccc(C(=O)NC2CCCCC2)cc1-c1ccc(C(=O)NCC2CC2)cc1	0.13	-1.27	1.67	6.21	6.84	3.47	3.31
O=C1NC(=O)C(c2ccccc2Cl)=C1Nc1cccc(O)c1	-0.43	-2	1.87	4.27	13.2	3.28	14.6
CN(C)c1cc2c(Nc3ccc4nc(Cc5ccccc5)[nH]c4c3)ncnc2cn1	-7.27	2.36	1.94	5.94	7.11	5.3	13.7
CNC(=O)c1cncc(/C=C/c2c(Cl)cccc2Cl)c1	0.92	1.25	2.37	0.98	7.19	5.24	14.7
COc1ccccc1Nc1ncc(-c2ccccc2)o1	1.9	2.31	2.99	4.53	8.57	6.36	11.3
Fc1cccc(COc2ccc(Nc3ncnc4cc(-c5ccc[nH]5)sc34)cc2Cl)c1	1.43	7.16	1.69	-4.42	-3.46	-1.54	0.39
Nc1ncnc2occ(-c3ccc(NC(=O)Nc4cccc(C(F)(F)F)c4)cc3)c12	-2.58	2.03	2.34	17.1	57.9	13.1	42.8
COc1ccc(-c2nn3ncccc3c2-c2ccnc(Nc3ccc(Cl)c(C(F)(F)F)c3)n2)cc1	-8.01	2.17	0.42	0.37	1.12	2.99	3.98
Cc1nn(C)c2cc(N(C)c3ccnc(Nc4cccc(S(N)(=O)=O)c4)n3)ccc12	3.83	2.51	6.18	1.65	7	4.07	12.3
COC(=O)Nc1nc2cc(Oc3ccc(NC(=O)Nc4cccc(C(=O)O)c4)cc3)ccc2[nH]1	0.7	1.45	0.26	-4.47	4.49	-2.68	3.07
COc1cc2ncn(-c3cc(O[C@@H](C)c4ccccc4Cl)c(C(N)=O)s3)c2cc1OC	4.09	1.23	2.08	10.9	50	24	64
CN1CCC(C(=O)Nc2n[nH]c3nnc(-c4ccccc4)cc23)CC1	8.96	1.96	2.54	1.09	3.72	3.14	6.96
NC(=O)c1cccc(Nc2nccc(Nc3cccc4[nH]ncc34)n2)c1	-3.49	-3.26	3.19	0.85	8.7	4.42	30.9
O=C1NC(=O)C(N2CCc3ccccc32)=C1c1ccc(Cl)cc1	0.17	3.05	1.81	3.88	8.75	4.99	10.7
CCn1c(-c2nonc2N)nc2ccncc21	14	2.09	0.65	1.49	2.85	1.49	6.2
NCc1ccc(-c2nc(-c3ccc(Cl)c(O)c3)c(-c3ccncc3)[nH]2)cc1	76.6	3	0.37	1.04	1.56	1.02	4.61

SMILES	inhibition [1] [%]	inhibition [2] [%]	inhibition [3] [%]	inhibition [4] [%]	inhibition [5] [%]	inhibition [6] [%]	inhibition [7] [%]
COc1ccc(-c2coc3ncnc(N)c23)cc1	4.1	0.41	1.48	3.62	6.4	4.35	7.19
CS(=O)(=O)Nc1ccc(N/C=C2\C(=O)Nc3ccccc32)cc1	-2.68	-0.49	-0.15	1.31	18.1	5.01	31.3
O=C1Nc2ccc(C(=O)c3ccco3)cc2C1=Cc1cc(Cl)c(O)c(Cl)c1	48.6	3.84	5.2	22.8	24	61.1	63.9
CC(C)=Cc1cccc2c1/C(=N/Nc1ccc(S(N)(=O)=O)cc1)C(=O)N2	-1.14	-0.76	0.79	14.9	65.4	17.7	60.9
CCn1c(-c2nonc2N)nc2c(C#CC(C)(C)O)nc(OC[C@@H](N)c3ccccc3)cc21	3.8	-2.13	0.37	2.04	8.46	2.34	19.7
O=C1NC(=O)C(c2cccc(Cl)c2)=C1Nc1ccc(O)c(Cl)c1	3.11	2.97	0.96	4.5	18.4	4.28	30
[O-][S+]1CCN(Cc2ccc(-c3ccc4ncnc(Nc5ccc(OCc6ccccc6)c(F)c5)c4c3)o2)CC1	-3.42	3.06	1.06	2.89	2.77	2.32	8.38
COc1cc2ncn(-c3cc(OCc4ccccc4C(F)(F)F)c(C(N)=O)s3)c2cc1OC	-0.64	1.2	1.85	1.63	16.1	5.35	40.1
CC(=O)Nc1cccc(C#Cc2cncnc2Nc2ccc(OCc3cccc(F)c3)c(Cl)c2)n1	-2.95	-0.61	-0.89	3.07	4.78	2.03	5
COC(=O)Nc1nc2cc(Oc3cccc(NC(=O)Nc4cc(C(F)(F)F)ccc4F)c3)ccc2[nH]1	–	3.51	-0.12	0.62	1.81	2.19	4.67
CCCN1CCC=C(c2ccc(Nc3nc(Nc4ccccc4C(N)=O)c4cc[nH]c4n3)c(C)c2)C1	3.95	2.14	5.18	77.6	87.8	63.6	63.6
CCc1cccc(NC(=O)Nc2ccc(Oc3ccc4nc(NC(=O)OC)[nH]c4c3)cc2)c1	4.58	0.53	1.04	9.23	8.78	5.51	8.2
Nc1nc(-c2ccc3c(c2)C(=Cc2cc(Br)c(O)c(Br)c2)C(=O)N3)cs1	26.7	3.08	-0.15	0.74	14.2	10.3	43.5
CCn1c(-c2nonc2N)nc2c(N3CCCC3)nccc21	-1.43	1.9	-0.28	-2.19	2.91	0.77	1.57
CCn1c(-c2nonc2N)nc2cncc(C(=O)N3CC[C@H](N)C3)c21	3.85	2.88	2.25	4.57	14.5	7.16	29.5
CS(=O)(=O)CCNCc1ccc(-c2ccc3ncnc(Nc4ccc(OCc5cccc(F)c5)c(C(F)(F)F)c4)c3c2)o1	12.1	4.38	1.89	0.82	1.68	3.39	2.93
NS(=O)(=O)c1cccc(-c2ccc3c(NC(=O)C4CC4)n[nH]c3c2)c1	-2.5	1.83	-0.64	-2.61	1.25	1.47	1.75
COc1ccc(COc2ccc(Cc3cnc(N)nc3N)cc2OC)cc1	–	1.04	0.89	4.88	5.38	3.29	5.32
CCCN1CCC(Oc2cc(Nc3nc(Nc4cccc(F)c4C(N)=O)c4cc[nH]c4n3)c(OC)cc2Cl)CC1	5.41	-2.83	2.25	11.5	19.6	12.8	55.9
NS(=O)(=O)c1ccc(N/N=C2\C(=O)Nc3ccc(C(=O)NCCc4c[nH]cn4)cc32)cc1	–	-1.81	2.08	10.3	16.9	15.3	50
COc1cc2ncn(-c3cc(O[C@H](C)c4ccccc4Cl)c(C(N)=O)s3)c2cc1OC	2.16	-1.67	3.82	5.85	21.6	12.1	51.9
CCN1CCC(CC(=O)Nc2n[nH]c3nc(-c4cccs4)c(Br)cc23)CC1	1.23	-3.96	-0.76	-0.41	2.42	0.89	2.44
NC(=O)c1ccc(-c2nc(-c3ccccn3)c(-c3ccc4c(c3)OCO4)[nH]2)cc1	15.6	2.26	1.06	2.49	5.02	2.85	3.41
Cc1nnc(-c2ccc(C)c(-c3ccc(C(=O)Nc4cccc(C#N)c4)cc3)c2)o1	-9.42	4.13	0.84	0.06	0.83	2.49	7.62
